# Many of the other results were omitted from the sample, so hits are more common in it than they were.
# Pf Dd2 inh: blocks in vitro growth of P. falciparum Dd2; Potency, µM (series often up to 28.9 µM), for the others: at the highest dose activity, negative = inhibition, actives largely listed as inhibitors; P. falciparum Dd2 growth, SYBR Green, 72 h; 120,000 tested, 4.3% active; AID 1347417; active means well fitted inhibition curve with a large enough effect;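 further: plate controls were DMSO vehicle for no effect and reference drug for full effect; nearly all actives have a fitted effect of over 65% in size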
#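 Readout: SYBR Green fluorescence, 485 nm excitation, 535 nm emission, after ~16 h lysis at 37C. Before that, Dd2-infected red cells (2.5% hematocrit) grew 72 h with compound, 29 uM top final concentration.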
# An asterisk follows results filed as active; i = inactive; [ ] = another dose, or the depositor's remark. Potency means the concentration at half of the fitted maximal effect.
SMILES,Pf Dd2 inh
Cc1cccc(N2CCN(C(=O)c3cnn(-c4cccc(Cl)c4C)c3C3CCNCC3)CC2)c1C,11µM*
CC(=O)N1Cc2ccccc2CC2(CCCN(CC3CCOCC3)C2)C1 (stereo unspecified),-5%
O=C(Nc1ccc(Cl)c(-c2nc3cc(Cl)ccc3o2)c1)c1cc2ccccc2o1,2%
CN(C)c1ccc(C(=O)Nc2ccc(-c3nc4ccccc4o3)cc2)cc1,-25%
Cc1ccccc1S(=O)(=O)N1CCC(CCC(=O)NC2CC2)CC1,-10%
O=C(NC1CCCN(c2cc(-c3ccc(F)cc3)[nH]n2)C1)c1cccc(Br)c1 (stereo unspecified),-7%
COc1ccccc1N1CCN(CC(O)COc2ccc(C)cc2C(C)(C)C)CC1 (stereo unspecified),8.9µM*
O=C(NCc1ccccc1F)c1noc(-c2ccc3c(c2)OCO3)n1,19%
COc1ccc(N2C(=O)CSC23CCN(C(=O)c2ccccc2Br)CC3)cc1,-9%
COc1cncc(Nc2cnc3ccc(-c4ccccc4OC)nn23)c1,2.5µM*
CCCc1cc(N2CCC(N[C@@H]3CCNC3)CC2)nc(C)n1,-11%
CC(=O)N1CCc2c(sc3c2c(=O)n(-c2ccccc2C)c(=O)n3CC(=O)c2ccccc2)C1,-4%
COc1ccc(NC(=O)N2CCC(Oc3ncccc3C(=O)N(C)C)C2)c(C)c1 (stereo unspecified),41%
CCc1ccccc1NC(=O)N1C[C@@H](F)C[C@H]1C(=O)N1CCc2ccccc2C1,3.2µM*
CCOc1ccccc1NC(=O)CSc1c2c(nc3ccc(Cl)cc13)CCCC2,i
Cc1cccnc1NCCNc1nc(C(C)C)nc2c1cnn2C,-25%
CCOC(=O)c1ccc(NC(=O)c2c(NCc3ccc(OC)c(OC)c3OC)sc3c2CCC(C)C3)cc1 (stereo unspecified),10µM*
CC1CCCCN1C(=O)CN1CCSc2ccccc21 (stereo unspecified),33%
COc1ccc(OC)c(S(=O)(=O)N[C@H]2CO[C@H]3[C@@H]2OC[C@H]3OC(=O)Nc2ccc(Oc3ccccc3)cc2)c1,-24%
Cc1c(NC(=O)c2ccco2)cccc1C(=O)N1CCn2nc(C(=O)O)cc2C1,-9%
O=C(CN1C(=O)NC(c2ccccc2Cl)C2=C1COC2=O)NCc1ccc(F)cc1 (stereo unspecified),-15%
O=C(c1ccc(-c2ncc3cnc(C4=CCOCC4)cn23)cc1)N1CCc2ccccc2C1,i
COc1ccccc1Nc1cnc2ccc(-c3ccccc3OC)nn12,-4%[44.1 µM]
C[C@H]1[C@@H]2[C@@H](O)C([C@H](C)C(=O)NC3CC3)CC[C@@]2(C)CC[C@@H]1NC(=O)c1ccccn1 (stereo partly specified),i
CSCC(=O)N[C@H]1CCN2C(=O)c3cc(/C=C/c4ccccc4)ccc3NC(=O)[C@H]12,i
SMILES,Pf Dd2 inh
CCOc1ccc(Cl)cc1CN(C)C(=O)C1CC(=O)N(CC)C1 (stereo unspecified),-9%
Cc1nc2c(c(-c3ccc(O)cc3)n1)CN(Cc1ccsc1)CCC2,i
COc1ccc(-n2c(=O)c3c(n2Cc2ccccc2)CN(C(=O)C(C)C)CC3)cc1,i
COc1cccc(NC(=O)c2ccc3c(c2)N(C)C2CCCCCN2C3=O)c1 (stereo unspecified),-7%
O=C(CCc1nc(-c2cccs2)no1)Nc1ccc([N+](=O)[O-])cc1,11µM*
NC1CCC(n2cc(C(=O)N3CCNCC(O)C3)nn2)CC1 (stereo unspecified),-14%
Cc1ccc(-c2nnc(Nc3cccc(O)c3)c3ccccc23)cc1S(=O)(=O)N1CCN(C)CC1,10µM*
O=C(c1ccnnc1)N1CC(F)(F)C[C@H]1c1nc(C2CC2)no1,29%
c1ccc(-c2ccc3ncc(Nc4ncccn4)n3n2)cc1,i
COc1cccc(C(=O)N2CCOC[C@H](OC)C2)c1,-12%[44.1 µM]
CS(=O)(=O)c1ccc(CN2C[C@@H]3OCC(=O)N(c4ccccc4)[C@@H]3C2)cc1,i
Cc1ccc(C(=O)N2CCC(C(NC(=O)c3ccccc3C)C(=O)NCC(C)C)CC2)cc1 (stereo unspecified),7.9µM*
CCN(C(=O)Cc1nc(-c2ccc(OC)cc2)no1)c1cccc(Cl)c1,-29%
COc1ccccc1NC(=O)C1=C(C)Nc2nc(SCC(=O)c3ccc(C)cc3)nn2C1c1ccc(F)cc1 (stereo unspecified),22%
O=C(NCC(c1ccc2c(c1)OCO2)N1CCN(c2ccc(F)cc2)CC1)c1cccc([N+](=O)[O-])c1 (stereo unspecified),-16%
O=C(CCC1CCCN(C(=O)Cc2c[nH]c(=O)[nH]c2=O)C1)Nc1ccccc1F (stereo unspecified),-20%
COc1ccccc1N1CCN(C(=O)CN2C(=O)C(c3ccccc3)=NC23CCCC3)CC1,i
COc1ccc(C2C=C(c3ccccc3)Nc3nc(NC(=O)c4ccc(C)cc4)nn32)cc1 (stereo unspecified),13µM*
Cc1cccc(-c2noc([C@@H]3Cc4nc[nH]c4CN3)n2)c1,-24%[44.1 µM]
COCCCN(CCC(=O)NCCC(C)C)C(=O)c1ccoc1,7%
COCCCNC(=O)c1ccc(Cn2c(SCc3cccc(C)c3)nc3cccnc32)cc1,i
CCc1ccccc1NC(=O)c1cc(-c2ccc(Cl)s2)nc2ccccc12,-5%
CCOC(=O)c1c(NC(=O)c2ccc(Br)cc2)sc2c1CCCC2,1%
O=C(NC1CCCCC1)N1CCCCCC1c1nc(-c2ccncc2)no1 (stereo unspecified),-47%
CN(C)c1ccc(C(CNC(=O)COc2ccccc2)N2CCOCC2)cc1 (stereo unspecified),-16%
SMILES,Pf Dd2 inh
c1csc(CN2CCC(Oc3ccccc3-c3nc(-c4cnccn4)no3)C2)c1 (stereo unspecified),5.6µM*
CCC(=O)C1=C(c2ccc(F)cc2)N(C(=O)CC)n2c(nnc2C2CCCCC2)S1,3.2µM*
CN1CCC(NC(=O)C2(CCO)CCN(Cc3ccccc3)C2)CC1 (stereo unspecified),17%
Cc1ccccc1C(=O)N1C[C@@H](CO)[C@H](c2ccncc2)C1,31%
CC(=O)c1ccc(NC(=O)c2nc(-c3ccccc3)n(-c3ccc(Cl)cc3)n2)cc1,-19%
CNC(=O)[C@@H](C1CC1)N1CCC[C@H]1C(=O)N1CCCCC1,12%[44.1 µM]
O=C(Cn1nc2c(cc1=O)CCCC2)Nc1nnc(C2CCC2)s1,-4%
COCCc1noc(C2Cc3ccccc3N2C(=O)Nc2ccc(OC)c(OC)c2)n1 (stereo unspecified),57%[5.79 µM]
Cc1nn2c(c1-c1ccccc1OCc1ccccc1)N(C(=O)C(C)C)CCC2,i
Cc1ccccc1C(=O)NCc1nnc2c(-c3nc(C(C)C)no3)cccn12,i
Cc1c(-c2ccc(Cl)cc2)c(=O)oc2c(CN3CCOCC3)c(O)ccc12,5.6µM*
COCCC(=O)N1CCC2(CC1)NCCc1c2[nH]c2ccccc12,-19%
COc1cc2nc(Nc3ccc(F)cc3)nc(N)c2cc1OC,2.5µM*
Cn1c(COc2cccc(CN3CCCC3)c2Cl)nnc1C1CC(N)C1 (stereo unspecified),-14%
Fc1ccc2nc(CO[C@H]3CN(Cc4cccnc4)C[C@H]3F)[nH]c2c1,-20%[44.1 µM]
CN1C(=O)C2(CCN(C(=O)CCCS(N)(=O)=O)CC2)c2ccccc21,4%
Cc1nc(CNC(=O)C2CCCN(C3CCCC3)C2)cc(=O)[nH]1 (stereo unspecified),16%

# Assay outcomes (PubChem)
